# From PubChem BioAssay (NCATS)
# Results filed as inconclusive are left out. Entries that show only a call come without a potency. Activity calls are given as the source filed them. Calls follow the shape of the dose curve; as a rule, active = well fitted cell-killing curve with a large enough effect; inconclusive = small, poorly fitted or top-dose-only effect; inactive = no such curve, though single readings can be large or run the other way.
# Experiment: qHTS of pediatric cancer cell lines to identify multiple opportunities for drug repurposing: Primary screen for SK-N-SH cells (AID 1347098); also: nearly all actives have a fitted effect of over 65% in size
# Conditions: SK-N-SH viability, CellTiter-Glo luminescence, 48 h; series mostly up to 57 µM
# Source text: Drug repurposing or repositioning has been offered as a strategy for drug development in oncology programs. This approach has special potential for childhood cancers and other rare or orphan diseases, where the expected return on new drug development has been a disincentive to pharmaceuticals.
# In this project we exploit the poly-pharmacology of drugs to discover new indications via phenotypic screening of a panel of 19 well-characterized cell lines derived from solid tumors seen in children and adolescents. The goal is to identify approved drugs with previously unrecognized anticancer properties that has the potential to reveal new mechanisms and biological processes involved in carcinogenesis or drug resistance. We employed a titration-based paradigm (quantitative high-throughput screening or qHTS), where all compounds were tested at multiple concentrations for their effect on cell viability. Concentration-response curves (CRCs) were derived directly from the primary screen, and both potency and efficacy values were used to identify compounds with robust bioactivity profiles. We screened the NIH Chemical Genomics Center (NCGC) Pharmaceutical Collection (NPC) and Mechanism Interrogation Plate (MIPE) small molecule collections of approved and investigational compounds against these cell lines; and measured metabolically active cells after 48 hours of compound treatment as a proxy for cell viability.
# Assay Submitter: Nathalia J. Martinez, National Center for Advancing Translational Sciences, National Institutes of Health, Rockville, MD, USA; email: natalia.martinez@nih.gov
# [1] Shen, M et al. Quantitative high-throughput phenotypic screening of pediatric cancer cell lines identifies multiple opportunities for drug repurposing. Oncotarget 2017 Dec 19;9(4):4758-4772. PMID 29435139.
# The cells were obtained from University of North Carolina (UNC), Pediatric Preclinical Testing Program (PPT), and Coriell Institute (CI).
# qHTS cell viability assay:
# Cells were assayed in growth media at a density of 500-1,000 cells/well. Five microliters of cells were dispensed into 1,536-well, white, solid-bottom, TC-treated plates (Greiner Bio One) using a multidrop dispenser and incubated at 37 degrees C, 5% CO2, under a humidified atmosphere for 5 hours. Twenty-three nanoliters of compounds and controls (neutral control DMSO or positive control bortezomib at final concentration of 2.3 µM) were subsequently transferred by Kalypsys pintool. For primary screens, the MIPE collection was tested at 11-point dilutions (final concentrations range from 0.78 nM to 46 µM) and the NPC collection at 8-point dilutions (final concentrations range from 0.59 nM to 46 µM). Compounds tested in follow-up screens were assayed at 11-point dilutions. Cells were incubated for 48 hours, followed by addition of 3 µL of CellTiter-Glo (Promega). After a 15 min incubation at room temperature, samples were analyzed for luminescence intensity using a ViewLux High-throughput CCD imager equipped with clear filters.
# Potency is read from the fitted curve at half-maximal effect.
row,Compound,Potency
1,Cc1c(Nc2ncccc2C(=O)O)cccc1C(F)(F)F,inactive
2,CN(C)CCn1nnnc1SCC1=C(C(=O)O)N2C(=O)[C@@H](NC(=O)Cc3csc(N)n3)[C@H]2SC1,inactive
3,S=c1[nH]c2ccccc2s1,inactive
4,NC(=O)C(c1ccccc1)(c1ccccc1)[C@@H]1CCN(CCc2ccc3c(c2)CCO3)C1,inactive
5,CC(N)C(=O)OC(C)(C)Cc1ccc(Cl)cc1 (stereo not given),inactive
6,O=C(O)c1cc(O)c(O)c(O)c1,inactive
7,CC1(C)S[C@@H]2[C@H](NC(=O)[C@H](N)c3ccccc3)C(=O)N2[C@H]1C(=O)O,inactive
8,O=C(O)Cc1ccc(-c2ccccc2)cc1,inactive
9,CCCCCCCCCCCCOCCO,inactive
10,Cc1[nH]cnc1CN1CCc2c(c3ccccc3n2C)C1=O,inactive
11,O=C(O)Cc1ccc2c(c1)C(=O)c1ccccc1CO2,inactive
12,O=C(O)c1ccccc1Nc1cccc(C(F)(F)F)c1,inactive
13,Nc1ccc(C(=O)O)c(O)c1,inactive
14,Nc1ccc([N+](=O)[O-])cc1O,inactive
15,CN(C)c1ccc(N=NS(=O)(=O)O)cc1,inactive
16,[O-][n+]1ccccc1SSc1cccc[n+]1[O-],0.067 µM (active)
17,Cc1c(N)c(=O)n(-c2ccccc2)n1C,inactive
18,COc1cc2c3cc1Oc1cc(ccc1O)C[C@@H]1c4c(cc(OC)c(O)c4Oc4ccc(cc4)C[C@@H]3N(C)CC2)CC[N+]1(C)C,inactive
19,C=CCCCCCCCCC(=O)O,inactive
20,CCCCCCCCCCCC(=O)[O][Sn]([CH2]CCC)([CH2]CCC)[O]C(=O)CCCCCCCCCCC,inactive

row,Compound,Potency
1,C[N+]1(C)[C@@H]2CC(OC(=O)[C@H](CO)c3ccccc3)C[C@H]1[C@@H]1O[C@@H]12 (stereo not given in full),inactive
2,CCC1C(=O)OCC1Cc1cncn1C (stereo not given),inactive
3,COC(=O)c1nc(Cl)c(Cl)nc1N,3.44 µM (active)
4,CN1CC(=O)N/C1=N/C(=O)Nc1cccc(Cl)c1,inactive
5,O=C(/C=C/c1ccccc1)NCCO,inactive
6,C#CC1(O)CC[C@H]2[C@@H]3CCC4=CCCC[C@@H]4[C@H]3CC[C@@]21C (stereo not given in full),24.4 µM (active)
7,CN1CCN(c2cc3c(nn2)Oc2ccccc2N3C)CC1,inactive
8,O=C(Nc1ccc(C(=O)O)c(O)c1)c1ccccc1,inactive
9,CC(=O)SCC(CC(=O)c1ccc(C)cc1)C(=O)O (stereo not given),inactive
10,CCCCCCCCCCCCCCCCCC(=O)O,inactive
11,CC(=O)c1ccc(OCC(=O)N2CCCCC2)cc1,inactive
12,COc1cc(NC(C)CCCN)c2ncccc2c1 (stereo not given),17.2 µM (active)
13,CCCCCCOc1ccccc1C(N)=O,inactive
14,Nc1cc(-c2ccncc2)c[nH]c1=O,inactive
15,COc1ccc(-c2cc(=S)ss2)cc1,inactive
16,N=C(N)N,inactive
17,CNC(=O)c1c(I)c(NC(=O)CCCCC(=O)Nc2c(I)c(C(=O)O)c(I)c(C(=O)NC)c2I)c(I)c(C(=O)O)c1I,inactive
18,Cc1ccc(C(=O)c2ccc(CC(=O)O)n2C)cc1,inactive
19,O=C1CN(/N=C/c2ccc([N+](=O)[O-])o2)C(=O)N1,inactive
20,Nc1c(CC(=O)O)cccc1C(=O)c1ccc(Br)cc1,inactive
